Screens (PubChem)
CHRM1 agonist: activates human CHRM1 receptor | P11229 | CHO-K1 hM1, Fluo-8 calcium fluorescence, agonist mode; 0% DMSO, 100% acetylcholine EC100 | activation, % at 3 µM | 360,000 compounds, 0.33% hits;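 active means activation above the run's mean compound activation plus 3 SD, cut at about 16% in these data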;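 further: peak over basal fluorescence ratio within a 140 s kinetic read after compound addition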
Target sequence (P11229 whole entry, looked up): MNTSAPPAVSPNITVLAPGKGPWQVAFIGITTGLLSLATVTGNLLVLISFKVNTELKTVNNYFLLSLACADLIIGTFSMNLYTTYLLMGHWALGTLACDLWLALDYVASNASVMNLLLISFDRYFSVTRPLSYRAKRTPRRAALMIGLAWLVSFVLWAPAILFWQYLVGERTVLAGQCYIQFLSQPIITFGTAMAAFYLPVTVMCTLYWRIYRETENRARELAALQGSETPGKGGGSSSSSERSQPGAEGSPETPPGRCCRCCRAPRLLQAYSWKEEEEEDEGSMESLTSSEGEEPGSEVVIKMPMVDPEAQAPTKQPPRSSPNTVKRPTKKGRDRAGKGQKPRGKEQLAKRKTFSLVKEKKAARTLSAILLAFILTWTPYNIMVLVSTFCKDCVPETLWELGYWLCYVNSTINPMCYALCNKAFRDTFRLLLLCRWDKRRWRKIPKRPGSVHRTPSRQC
CHRM1 PAM: positive allosteric modulators of human M1 muscarinic receptor; P11229; CHO-K1 hM1, Fluo-8 calcium fluorescence, ACh EC20; 0% = ACh EC20, 100% = maximal ACh; activation, % at 3 µM; 360,000 compounds, 0.088% hits; AID 588819; in the data active means activation above about 19%, passing the limit was not always enough
CHO-K1 Ca antag: M1 antagonist counterscreen hit in parental CHO-K1 cells. ATP-induced calcium, Fluo-8 fluorescence. inhibition, % at 3 µM. 360,000 compounds, 0.6% hits. AID 602250;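 active means inhibition above a per-plate cutoff, the plate's mean sample inhibition plus 3 SD, cut at about 24% in these data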
CHO-K1 Ca ag: counter-screen for M1 agonists: effect in parental CHO-K1 cells. Fluo-8 calcium fluorescence; scaled to maximal ATP response, vehicle zero. activation, % at 3 µM. 360,000 compounds, 0.48% hits; in the data active means activation above about 15%;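 further: untransfected CHO-K1 host cells lacking M1 receptor as counterscreen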
CHRM1 antagonist: antagonists of human M1 muscarinic receptor; P11229; CHO-K1 hM1, Fluo-8 calcium fluorescence, ACh EC80 antagonist; inhibition, % at 3 µM; 360,000 compounds, 1.3% hits;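 active means percent inhibition above its own plate's cutoff, namely the mean of that plate's compound wells plus 3 SD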;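 further: peak over basal fluorescence ratio during 140 s after agonist addition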
M1 PAM parental: counter-screen for M1 PAMs: effect in parental CHO-K1 cells; AID 602247; 360,000 compounds, 0.02% hits; activation, % at 3 µM; ATP EC20, Fluo-8 calcium fluorescence; 0% at ATP EC20, 100% at ATP max;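 active means activation above the run cutoff, the mean activation of all test compounds plus 3 SD, cut at about 40% in these data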;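 further: peak over basal fluorescence ratio in a 140 s read after ATP addition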
Hits are given with their value. Shown are actives, neighbours in structure and some others; about 2.3% of the full set was active somewhere.

What do the screens show for `N#CCCN1CCN(C(=S)c2ccc(-c3ccc(Cl)cc3)o2)CC1`?
CHRM1 agonist: inactive; CHRM1 PAM: inactive; CHO-K1 Ca antag: 26.6; CHO-K1 Ca ag: inactive; CHRM1 antagonist: inactive; M1 PAM parental: inactive

Results for O=C(c1cc2nc(-c3ccccc3)cc(-c3ccccc3)n2n1)N1CCCC1 ?
CHRM1 agonist: inactive; CHRM1 PAM: inactive; CHO-K1 Ca antag: inactive; CHO-K1 Ca ag: 16; CHRM1 antagonist: inactive; M1 PAM parental: inactive

How did COc1ccc(OC)c(/C=N/NC(=O)C(=O)N2CCCCCC2)c1 do in these assays?
CHRM1 agonist: inactive; CHRM1 PAM: inactive; CHO-K1 Ca antag: inactive; CHO-K1 Ca ag: inactive; CHRM1 antagonist: inactive; M1 PAM parental: inactive

Results for O=C(NNC(=O)c1cncc(Br)c1)c1ccncc1 ?
CHRM1 agonist: inactive; CHRM1 PAM: inactive; CHO-K1 Ca antag: inactive; CHO-K1 Ca ag: inactive; CHRM1 antagonist: inactive; M1 PAM parental: inactive

Results for CCOc1ccc(S(=O)(=O)N2CCN(C(=O)c3ccccc3Cc3ccccc3)CC2)cc1 ?
CHRM1 agonist: inactive; CHRM1 PAM: inactive; CHO-K1 Ca antag: inactive; CHO-K1 Ca ag: inactive; CHRM1 antagonist: inactive; M1 PAM parental: inactive

What do the screens show for `Oc1ccccc1N=Cc1c(O)ccc2ccccc12`?
CHRM1 agonist: 22.3; CHRM1 PAM: inactive; CHO-K1 Ca antag: inactive; CHO-K1 Ca ag: inactive; CHRM1 antagonist: inactive; M1 PAM parental: inactive

Results for COc1cccc(CNc2nc(NCC3CC3)nc3ccsc23)c1OC ?
CHRM1 agonist: inactive; CHRM1 PAM: inactive; CHO-K1 Ca antag: inactive; CHO-K1 Ca ag: inactive; CHRM1 antagonist: inactive; M1 PAM parental: inactive

What do the screens show for `CCNC(=O)C1CCCN(C(=O)c2cccc(C#N)c2)CC1` (stereo not given)?
CHRM1 agonist: inactive; CHRM1 PAM: inactive; CHO-K1 Ca antag: inactive; CHO-K1 Ca ag: inactive; CHRM1 antagonist: inactive; M1 PAM parental: inactive

Results for O=S(=O)(c1ccc(Cl)cc1)N1CCNCC1 ?
CHRM1 agonist: inactive; CHRM1 PAM: inactive; CHO-K1 Ca antag: inactive; CHO-K1 Ca ag: inactive; CHRM1 antagonist: inactive; M1 PAM parental: inactive

Results for NS(=O)(=O)c1ccc(CCNC(=O)CCCCCn2c(=S)[nH]c3ccc(Br)cc3c2=O)cc1 ?
CHRM1 agonist: inactive; CHRM1 PAM: inactive; CHO-K1 Ca antag: inactive; CHO-K1 Ca ag: inactive; CHRM1 antagonist: 41; M1 PAM parental: inactive

What do the screens show for `O=C(COc1ccc(Cl)cc1Cl)NC(=O)NC1CCCC1`?
CHRM1 agonist: inactive; CHRM1 PAM: inactive; CHO-K1 Ca antag: inactive; CHO-K1 Ca ag: inactive; CHRM1 antagonist: inactive; M1 PAM parental: inactive

Results for COCCN(C(=O)C1CCN(C(=O)c2ccccc2C)CC1)c1c(N)n(CC(C)C)c(=O)[nH]c1=O ?
CHRM1 agonist: inactive; CHRM1 PAM: inactive; CHO-K1 Ca antag: inactive; CHO-K1 Ca ag: inactive; CHRM1 antagonist: inactive; M1 PAM parental: inactive

What do the screens show for `NCC(c1ccc(Cl)cc1Cl)c1c[nH]c2ccccc12` (stereo not given)?
CHRM1 agonist: inactive; CHRM1 PAM: inactive; CHO-K1 Ca antag: 25.2; CHO-K1 Ca ag: 15.3; CHRM1 antagonist: inactive; M1 PAM parental: inactive

What do the screens show for `CC(=O)c1ccc(NC(=O)CSc2nc(=O)n3cccc(C)c3n2)cc1`?
CHRM1 agonist: inactive; CHRM1 PAM: inactive; CHO-K1 Ca antag: 44.0; CHO-K1 Ca ag: inactive; CHRM1 antagonist: inactive; M1 PAM parental: inactive

Results for Cc1cc(/C=C(\C#N)C(=O)NCc2ccco2)c(C)n1-c1cccnc1 ?
CHRM1 agonist: inactive; CHRM1 PAM: inactive; CHO-K1 Ca antag: inactive; CHO-K1 Ca ag: inactive; CHRM1 antagonist: inactive; M1 PAM parental: inactive

Results for CN(Cc1nc2ccccc2c(=O)[nH]1)C(=O)c1cc(C2CC2)nn1-c1ccccc1 ?
CHRM1 agonist: inactive; CHRM1 PAM: inactive; CHO-K1 Ca antag: inactive; CHO-K1 Ca ag: inactive; CHRM1 antagonist: inactive; M1 PAM parental: inactive

What do the screens show for `COc1ccc2ccc(OC)c(/C=N/NC(=O)c3cc4ccccc4o3)c2c1`?
CHRM1 agonist: inactive; CHRM1 PAM: inactive; CHO-K1 Ca antag: inactive; CHO-K1 Ca ag: inactive; CHRM1 antagonist: inactive; M1 PAM parental: inactive

Results for CCN(CC)C1CCN(C(=O)c2cc(COc3cccc4cccnc34)on2)C1 (stereo not given) ?
CHRM1 agonist: inactive; CHRM1 PAM: inactive; CHO-K1 Ca antag: inactive; CHO-K1 Ca ag: inactive; CHRM1 antagonist: 73; M1 PAM parental: inactive

Results for CC(=O)Nc1ccc(NC(=O)C2CCCN2S(=O)(=O)c2cccc3nsnc23)cc1 (stereo not given) ?
CHRM1 agonist: inactive; CHRM1 PAM: inactive; CHO-K1 Ca antag: inactive; CHO-K1 Ca ag: 18.8; CHRM1 antagonist: inactive; M1 PAM parental: inactive

Results for NC(=O)C1CCN(c2ccc(S(=O)(=O)N3CCC(Cc4ccccc4)CC3)cn2)CC1 ?
CHRM1 agonist: inactive; CHRM1 PAM: inactive; CHO-K1 Ca antag: inactive; CHO-K1 Ca ag: 19.3; CHRM1 antagonist: inactive; M1 PAM parental: inactive

Results for C(C#CCCCCCCCCC[n+]1ccccc1)#CCCCCCCCCC[n+]1ccccc1 ?
CHRM1 agonist: inactive; CHRM1 PAM: inactive; CHO-K1 Ca antag: inactive; CHO-K1 Ca ag: inactive; CHRM1 antagonist: 98; M1 PAM parental: inactive

What do the screens show for `CC1=C(C(=O)N(C)C)CC(CC(=O)NCCCCc2ccccc2)C(=O)N1Cc1ccccc1` (stereo not given)?
CHRM1 agonist: 34.8; CHRM1 PAM: inactive; CHO-K1 Ca antag: inactive; CHO-K1 Ca ag: inactive; CHRM1 antagonist: inactive; M1 PAM parental: inactive

How did Cc1ccc(NC(=O)CS(=O)CC(=O)NC23CC4CC(CC(C4)C2)C3)cc1 (stereo not given) do in these assays?
CHRM1 agonist: inactive; CHRM1 PAM: inactive; CHO-K1 Ca antag: inactive; CHO-K1 Ca ag: inactive; CHRM1 antagonist: inactive; M1 PAM parental: inactive

How did Cc1cccc(C)c1C(=NCCN(C)C)c1ccccc1 do in these assays?
CHRM1 agonist: inactive; CHRM1 PAM: inactive; CHO-K1 Ca antag: inactive; CHO-K1 Ca ag: inactive; CHRM1 antagonist: 75.0; M1 PAM parental: inactive

How did CCOC(=O)C1=C(COC(=O)c2cc(OC)c(OC)cc2[N+](=O)[O-])NC(=O)NC1C (stereo not given) do in these assays?
CHRM1 agonist: inactive; CHRM1 PAM: inactive; CHO-K1 Ca antag: inactive; CHO-K1 Ca ag: inactive; CHRM1 antagonist: inactive; M1 PAM parental: inactive

How did CCOC(=O)C1CCN(C(=O)CNC(=O)c2nn(-c3ccc(OC)c(Cl)c3)c(=O)c3ccccc23)CC1 do in these assays?
CHRM1 agonist: inactive; CHRM1 PAM: inactive; CHO-K1 Ca antag: inactive; CHO-K1 Ca ag: inactive; CHRM1 antagonist: inactive; M1 PAM parental: inactive

How did N#C/C(=C\c1cccn1S(=O)(=O)c1cccc(C#N)c1)S(=O)(=O)c1ccc(F)cc1 do in these assays?
CHRM1 agonist: inactive; CHRM1 PAM: inactive; CHO-K1 Ca antag: inactive; CHO-K1 Ca ag: inactive; CHRM1 antagonist: inactive; M1 PAM parental: inactive

How did CC(OC(=O)CC1CC2CCC1C2)C(=O)Nc1cccc(S(=O)(=O)N2CCOCC2)c1 (stereo not given) do in these assays?
CHRM1 agonist: inactive; CHRM1 PAM: 24; CHO-K1 Ca antag: inactive; CHO-K1 Ca ag: inactive; CHRM1 antagonist: inactive; M1 PAM parental: inactive

Results for Cn1c2c(c(=O)c3ccccc31)CCCC2 ?
CHRM1 agonist: inactive; CHRM1 PAM: inactive; CHO-K1 Ca antag: inactive; CHO-K1 Ca ag: inactive; CHRM1 antagonist: inactive; M1 PAM parental: inactive
